Laboratory results published in PMC5540273 (PLoS ONE, 2017).

Assays:
Conditions in all cases: concentration: 1 μM, replicates: in singlicate; n = 1
[1] = test system: BMPR1A
[2] = test system: BMPR1B
[3] = test system: BMPR2
[4] = test system: BMX
[5] = test system: BRAF
[6] = test system: T1, BRK
T1 construct: gene PTK6

[7] = test system: BRSK1
[8] = test system: BRSK2
[9] = test system: BTK
[10] = test system: BUB1
[11] = test system: CAMK1B
[12] = test system: CAMK1D
[13] = test system: CAMK1G
[14] = test system: CAMK1
[15] = test system: CAMK2A
[16] = test system: CAMK2B
[17] = test system: CAMK2D
[18] = test system: CAMK2G
[19] = test system: CAMK4
[20] = test system: CAMKK1
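Further: KINOMEscan kinase panel screen.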

Structure (SMILES) | %Inh [1] | %Inh [2] | %Inh [3] | %Inh [4] | %Inh [5] | %Inh [6] | %Inh [7] | %Inh [8] | %Inh [9] | %Inh [10] | %Inh [11] | %Inh [12] | %Inh [13] | %Inh [14] | %Inh [15] | %Inh [16] | %Inh [17] | %Inh [18] | %Inh [19] | %Inh [20]
COc1cc(Nc2nccc(N3CCC(NC(=O)Nc4cc(C)ccc4C)C3)n2)cc(OC)c1OC (stereo not shown) [GSK1379762] | 0% | 0% | 0% | 35% | 7% | 13% | 0% | 0% | 0% | 26% | 14% | 10% | 0% | 17% | 0% | 0% | 0% | 16% | 0% | 21%
Cc1ccc(-c2cc(-c3c[nH]nc3-c3ccccn3)ccn2)cc1 [GW684088] | 0% | 18% | 0% | 36% | 0% | 3% | 0% | 0% | 51% | 40% | 55% | 13% | 14% | 9% | 2% | 0% | 16% | 25% | 0% | 30%
Cc1cc(NCC(c2ccccc2)c2ccccc2)nc(NCc2ccc(C(F)(F)F)cc2)n1 [GW497681] | 0% | 0% | 14% | 18% | 0% | 2% | 0% | 0% | 0% | 35% | 0% | 17% | 3% | 12% | 0% | 0% | 13% | 25% | 0% | 5%
O=S(=O)(c1ccc(-c2ccnc3[nH]ccc23)cc1)N1CCCC1 [GSK846226] | 0% | 0% | 24% | 10% | 0% | 0% | 0% | 0% | 0% | 0% | 30% | 31% | 33% | 39% | 47% | 12% | 44% | 34% | 0% | 2%
Cc1cc(-c2ccc3c(c2)CC[C@@H](N[C@@H](C)c2ccccc2)C3)cnc1N.Cl [GW412617] | 0% | 0% | 0% | 50% | 1% | 22% | 0% | 0% | 0% | 17% | 4% | 13% | 100% | 23% | 0% | 0% | 97.6% | 21% | 18% | 12%
Nc1ncnc2[nH]c(-c3ccccc3)nc12 [AH5015] | 0% | 0% | 0% | 20% | 6% | 16% | 1% | 0% | 1% | 38% | 29% | 13% | 0% | 0% | 0% | 0% | 0% | 0% | 0% | 0%
COc1cccc(NC(=O)NC2CCN(c3ccnc(Nc4ccc(F)cc4)n3)C2)c1 (stereo not shown) [GSK1379721] | 0% | 0% | 7% | 0% | 0% | 0% | 0% | 0% | 0% | 10% | 27% | 12% | 0% | 10% | 0% | 0% | 6% | 22% | 0% | 18%
Cn1ccc2ncnc(Oc3ccc(Nc4nc5ccccc5[nH]4)cc3)c21 | 0% | 0% | 0% | 0% | 0% | 0% | 0% | 2% | 0% | 0% | 0% | 0% | 0% | 0% | 7% | 5% | 2% | 0% | 0% | 14%
